High-throughput results as filed in PubChem BioAssay.
Only some compounds are listed: those with a hit (about 10% of all), similar ones and a draw of the others.
PNC assembly inh: inhibitors of perinucleolar compartment assembly; PC3M PTB-GFP, PNC prevalence imaging, 16 h; hits give low values; activity change (PNC), negative = inhibition, % at 10 µM; 140,000 compounds, 3.1% hits; AID 2417;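 active = readout at or below -70, meaning at least 70% loss of cells showing the perinucleolar compartment, a nuclear body marking cancer cells; inconclusive = readout between -30 and a set limit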
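Read-out is percentage of cells bearing a perinucleolar compartment, from automated 20x imaging of fixed, Hoechst-stained PC3M PTB-GFP cells. Cells were seeded 4 h, then exposed 16 h to compound (23 nl of library stock) in duplicate plates.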
12-hLO inh: blocks human 12-lipoxygenase activity; P18054; purified 12-hLO, xylenol orange hydroperoxide absorbance; Potency, µM (top dose mostly 57.1 µM), usual class: inhibitors; 150,000 compounds, 0.12% hits; AID 1452; active = well fitted inhibition curve with a large enough effect; inconclusive = small, poorly fitted or top-dose-only effect; also: nearly all actives have a fitted effect of over 55% in size
Target sequence (P18054 whole entry, looked up): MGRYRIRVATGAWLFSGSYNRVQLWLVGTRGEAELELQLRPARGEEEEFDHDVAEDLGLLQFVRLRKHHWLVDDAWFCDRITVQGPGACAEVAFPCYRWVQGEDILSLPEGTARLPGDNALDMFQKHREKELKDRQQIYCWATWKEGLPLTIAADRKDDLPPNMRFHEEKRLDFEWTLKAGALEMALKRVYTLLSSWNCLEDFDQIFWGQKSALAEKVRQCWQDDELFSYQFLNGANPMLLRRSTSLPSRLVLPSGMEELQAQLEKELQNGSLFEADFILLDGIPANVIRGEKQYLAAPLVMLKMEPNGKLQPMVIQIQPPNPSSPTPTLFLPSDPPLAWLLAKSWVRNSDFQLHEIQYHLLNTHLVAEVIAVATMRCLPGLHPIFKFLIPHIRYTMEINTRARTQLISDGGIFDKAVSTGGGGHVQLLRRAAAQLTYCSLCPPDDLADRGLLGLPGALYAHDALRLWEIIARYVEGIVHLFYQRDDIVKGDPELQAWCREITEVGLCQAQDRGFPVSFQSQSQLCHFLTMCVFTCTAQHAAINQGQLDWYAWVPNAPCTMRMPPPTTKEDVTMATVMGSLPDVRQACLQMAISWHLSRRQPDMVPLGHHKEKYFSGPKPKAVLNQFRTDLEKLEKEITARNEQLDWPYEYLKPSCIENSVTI
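150 nM 12hLO, 25 mM Hepes pH 7.0 + 0.01% Triton X-100; cpd preinc 15 min RT; 40 uM arachidonic acid, 30 min RT; Fe-XO 30 min; A573/A405 ratio as read-out.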
LMNA splice mod: modulators of lamin A splicing. 200,000 compounds, 0.01% hits. AID 1487. HeLa LMNA splicing GFP/RFP minigene ratio, 48 h. Potency, µM (titrated, usually from 46.1 µM), hits mostly inhibitors; active = well fitted inhibition curve with a large enough effect in the signal ratio, with a control signal flat, not every such curve was filed as active; inconclusive = small, poorly fitted or top-dose-only effect, or effect the other way, or a change in a side signal; the % refers to the signal ratio
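Read-out is the ratio of GFP to DsRed2 object intensity, acquired by 488 nm laser-scanning cytometry on HeLa lamin A-EGFP minigene reporter cells. Compound incubation 48 hrs at 37 °C in Opti-MEM with 2% FBS; DMSO 0.5% final.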
HPGD block: HPGD (human) dehydrogenase inhibition; purified HPGD, NADH fluorescence kinetic, PGE2 substrate; Potency, µM, most hits filed as inhibitors; AID 894; 150,000 compounds, 4.3% hits
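20 nM HPGD preincubated 15 min at room temperature with compound in 50 mM Tris-HCl pH 8, 0.01% Tween 20. Started with 1 mM NAD+ and 30 uM prostaglandin E2; NADH fluorescence (360/450 nm) read 5 times over 30-s intervals, last minus first.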
ALDH1A1 inh: blocks purified human ALDH1A1 activity; P00352; Purified ALDH1A1, NADH fluorescence, propionaldehyde substrate; Potency, µM (titrated, usually from 75.3 µM), usual class: inhibitors; 220,000 compounds, 7.3% hits; AID 1030
A number is an active result; – = inactive; ? = inconclusive; · = no result given; [ ] = dose if it differs, or a comment. Unless noted, calls follow the shape of the dose curve; as a rule, active = well fitted inhibition curve with a large enough effect (not every such curve was filed as active); inconclusive = small, poorly fitted or top-dose-only effect, or another doubt; inactive = no such curve, though single readings can be large or run the other way.

SMILES	PNC assembly inh	12-hLO inh	LMNA splice mod	HPGD block	ALDH1A1 inh
COC(=O)CN1C(=S)N(c2ccc(OC)cc2)C(=O)/C1=C/c1ccc(OC)cc1	·	·	·	·	–
CC1CCc2nc3ncn(Cc4ccc(Cl)cc4)c(=O)c3cc2C1 (stereo not drawn)	·	·	–	·	·
N=C1Sc2ccccc2C2=NCCCN12	·	?	–	2.24µM	10µM
C=CCNC(=O)CSc1nnc(-c2ccccn2)n1Cc1ccccc1	·	·	·	·	35.5µM
Clc1ccc(-c2nnc(-c3ccco3)nc2N2CCCCC2)cc1	?	–	?	?	2.2µM
CC1=C(C(=O)Nc2cccc(F)c2)C(c2ccsc2)C2=C(CC(C)(C)CC2=O)N1 (stereo not drawn)	-81	–	?	?	?
O=C(Nc1ccc(Cl)cc1Cl)c1cc(S(=O)(=O)NCc2ccc3c(c2)OCO3)ccc1F	·	·	–	·	·
Cc1cc(C)cc(OCC(=O)OCC(=O)NCc2ccco2)c1	–	–	–	–	35.5µM
Cc1ccc2c(=O)c(C(=O)c3ccc(F)cc3)cn(CC(=O)NCc3ccccc3Cl)c2n1	·	·	–	·	·
O=c1[nH]c(C2CCCN(S(=O)(=O)c3ccccc3)C2)nc2c1nnn2Cc1ccccc1F (stereo not drawn)	–	–	–	13µM	?
CC(C)Sc1nc2c(c(=O)[nH]c(=O)n2C)n1CCc1ccccc1	?	–	–	–	?
Cc1c(Cc2ccc3c(c2)OCO3)sc(NC(=O)c2cccc3ccccc23)c1C(N)=O	–	–	–	14µM	14µM
COc1cccc(C2C3=C(CCCC3=O)Nc3[nH]n(-c4ccccc4)c(=O)c32)c1 (stereo not drawn)	·	·	–	·	–
NC(=O)CSCc1nc2ccccc2s1	?	–	–	?	7.9µM
CCOC(=O)c1sc2ncn(/N=C/c3ccccn3)c(=O)c2c1C	–	–	–	–	?
COc1cc(/C=N/Nc2nn3cnnc3c3ccccc23)ccc1O	–	–	–	?	–
Cc1noc(C)c1-c1ccc2ncnc(NCCN3CCOCC3)c2c1	·	·	10µM	·	–
CC1CCCCC12NC(=S)N(c1ccccc1)N2 (stereo not drawn)	·	·	·	·	14µM
CN(C)c1ccc(/C=[N+](\[O-])C2SC(=S)N(C)C2(C)C)cc1 (stereo not drawn)	–	–	–	–	0.45µM
CC(=O)N(OCc1ccccc1)[C@@H]1c2cc(C#N)ccc2OC(C)(C)[C@H]1O	·	–	·	–	–
CCOC(=O)CN1C(=O)N[C@@H](c2cccc(C(F)(F)F)c2)[C@H](C(=O)OC)[C@H]1C	·	–[11.4 µM]	?	–	–[13.5 µM]
CCOC(=O)N1CCN(C(=O)CN(C2CCCCC2)S(=O)(=O)c2ccc(C)cc2)CC1	?	–	–	–	7.1µM
O=C(NCc1ccco1)c1nn2c(C(F)(F)F)cc(-c3cccs3)nc2c1Br	–	–	?	–	22µM
CC(C)CCNC(=O)C(c1ccncc1)N(Cc1cccs1)C(=O)Cn1nnc(-c2ccc(F)cc2)n1 (stereo not drawn)	-100	–	?	–	?
S=c1[nH]nc(-c2cccnc2)n1/N=C/C=C/c1ccccc1	?	–	–	13µM	–
SMILES	PNC assembly inh	12-hLO inh	LMNA splice mod	HPGD block	ALDH1A1 inh
Cc1ccccc1C(=O)Nc1cccc(C(=O)OCc2cc(=O)n3nc(C4CC4)sc3n2)c1	·	·	–	·	·
CCOC(=O)c1c(C)n(C)c2ccc(OC)c(NC(=O)CN3CCN(C(=O)c4ccco4)CC3)c12	–	–	–	–	7.9µM
CCOc1ncccc1C(=O)OCC(=O)c1ccc(Cl)s1	–	–	–	20µM	?
O=C(NCc1cccnc1)[C@@H]1[C@@H](C(=O)O)[C@H]2CC[C@@H]1O2	·	–[11.4 µM]	·	–	–[13.5 µM]
COCCCNC(=O)C1CCC(CNS(=O)(=O)c2ccc(Cl)cc2)CC1 (stereo not drawn)	·	·	–	·	–
Oc1cc(CN2COc3ccccc32)c(O)cc1CNC1CCCCC1	·	–[11.4 µM]	·	1.6µM	–[13.5 µM]
Cc1ccc(NC(=O)Cn2c(O)c(N=NC(=O)c3ccncc3)c3ccccc32)cc1	·	·	–	·	4.47µM
O=C(COc1ccc(Cl)cc1Cl)NN1C(=O)/C(=C\c2ccc(Cl)cc2)SC1=S	·	·	·	·	–
CC#CCN1c2ccccc2[C@]23C[C@@H](C(=O)OC)N(S(=O)(=O)c4ccc([N+](=O)[O-])cc4)C2=NC(C(=O)OC)=C(C(=O)OC)[C@H]13	·	–[11.4 µM]	–[9.22 µM]	–	–[13.5 µM]
CC(=O)N1c2ccc(S(=O)(=O)N3CCCCCC3)cc2CC1C(=O)NCc1ccccc1 (stereo not drawn)	·	·	–	·	·
O=C(/C=C/Nc1ccc(Cc2ccc(N/C=C/C(=O)C(F)(F)F)cc2)cc1)C(F)(F)F	-85	–	–	–	–
Clc1ccccc1CSc1nnc(-c2ccncc2)o1	–	–	–	–	–
COc1ccc(CNC(=O)Cn2nnc(-c3ccc(C(F)(F)F)cc3)n2)cc1	·	·	–	·	·
Nc1nc(SCC(=O)N2CCCC2)[nH]c(=O)c1-c1ccccc1	–	–	–	–	–
COc1ccc2c(C(=O)CN3CCN(c4ccccc4)CC3)c[nH]c2c1	–	–	–	–	–
Cc1cc(O)ccc1Nc1nc2ccccc2nc1Nc1ccc(O)cc1C	–	–	?	–	22µM
O=C(Nc1cnn(Cc2ccc(Cl)c(Cl)c2)c1)c1nc2ncccn2n1	–	–	?	20µM	–
CN1C(=O)C(O)(CC(=O)c2ccc3c(c2)OCO3)c2ccccc21 (stereo not drawn)	–	–	–	–	–
Cc1cccc(-n2ncc3c(NCc4cccs4)ncnc32)c1	–	–	?	?	?
COc1cc(CNCc2ccncc2)cc(Br)c1OCc1ccccc1F	–	–	?	–	–
CCC(=O)OCC(=O)[C@@]1(OC(=O)CC)[C@H](C)C[C@@H]2[C@@H]3[C@H]([C@@H](O)C[C@@]21C)[C@]1(C)C=CC(=O)C=C1C[C@@H]3Cl	·	–	?	–	–
CC(=O)NC(=S)Nc1ccc(NC(=O)COc2ccc(Cl)cc2)cc1	–	–	–	–	–
N#Cc1ccc(CN2CCCC3(CCN(C(=O)c4cccc(F)c4)CC3)C2)cc1	·	–	·	–	?
O=C(CSc1nc2ccc(S(=O)(=O)N3CCOCC3)cc2[nH]1)N1CCOCC1	–	–	–	3.5µM	3.5µM
CC(Sc1nc(-c2ccccc2)cc(C(F)(F)F)n1)C(=O)Nc1sc2c(c1C(N)=O)CCC2 (stereo not drawn)	–	–	–	32µM	?
SMILES	PNC assembly inh	12-hLO inh	LMNA splice mod	HPGD block	ALDH1A1 inh
Cc1ccc(OC2C(O)COC2/C=C/C#Cc2ccc(C(C)(C)C)cc2)cc1 (stereo not drawn)	·	·	·	·	–[13.5 µM]
COc1ccc(NC(=O)N(C2CCCCC2)C(C)c2cccnc2)c(OC)c1 (stereo not drawn)	-85	–	–	–	–
COc1cc(C)c(CNc2ccc(OC)c(OC)c2)cc1C	–	–	–	–	25µM
CC(=O)c1sc(=S)n(-c2ccccc2)c1C	·	·	·	·	–
Cn1c(=NC(=O)CCl)sc2ccccc21	?	–	–	–	0.708µM
CCOC(=O)c1cc(C#N)c(N2CCN(C(=O)c3ccccc3)CC2)nc1C(F)(F)F	·	·	·	·	13µM
COc1ccc(NC(=O)CN(C)Cc2c(F)cccc2Cl)cc1S(=O)(=O)N1CCCCC1	·	·	·	·	28µM
Cc1c(C(=O)N2CCN(c3ccccn3)CC2)oc2ccccc12	–	–	–	–	14µM
O=C(c1ccncc1)c1ccc(NS(=O)(=O)c2ccc(Br)s2)cc1	–	–	–	28µM	–
